Measured values as given in PubChem BioAssay (Tox21).
Inconclusive results are not listed. Unmarked numbers belong to inactive results. Calls follow the shape of the dose curve; as a rule, active = well fitted cell-killing curve with a large enough effect in the repeat runs; inconclusive = weak or mixed curves, or effect the other way; inactive = flat fitted curve, though single readings scatter.

Test: qHTS RealTime-Glo MT Cell Viability Assay in HEK293 cells - 24 hour (AID 1224886); also: top concentration of the series differs between compounds; nearly all actives have a fitted effect of over 50% in size
Conditions: RealTime-Glo luminescence; series mostly up to 76.8 µM; activity change, negative = cytotoxicity: at the top concentration
Excerpt: National Center for Advancing Translational Sciences [NCATS]
NIH Chemical Genomics Center [NCGC]
U.S. Environmental Protection Agency [EPA]
National Institutes of Environmental Health Sciences [NIEHS]
National Toxicology Program [NTP]
U.S. Food and Drug Administration [FDA]
Measure of cell viability is critical in the cell-base assay. Analysis of cell viability is necessary for the characterization of cell responses to cytotoxic drugs and environmental stress. A RealTime-Glo MT Cell Viability Assay to monitor cell viability in real time of continues cell culture during 40 hours of compound treatment was used to screen Tox21 10K library compounds in Hek293 cells. The RealTime-Glo MT Cell Viability Assay is a nonlytic, homogeneous, bioluminescent method to measure cell viability in real time using a simple, plate-based method. The assay involves adding NanoLuc luciferase and a cell-permeant prosubstrate to cells in culture. Viable cells reduce the proprietary prosubstrate to generate a substrate for NanoLuc luciferase. This substrate diffuses from cells into the surrounding culture medium, where it is rapidly used by the NanoLuc Enzyme to produce a luminescent signal. The signal correlates with the number of viable cells, making the assay well suited for cytotoxicity studies.
Tox21 Assay Protocol Summary:
The mixture of Hek293 cell suspension and reagents were dispensed at 600cells/6 ul/well in 1536-well tissue culture treated black solid bottom plates using a Multidrop dispenser. After the assay plates were incubated at a 37 C/5% CO2 incubator for 5 hours, 23 nL of compounds dissolved in DMSO, positive and negative controls was transferred to the assay plate by a pintool work station. The plates were incubated at 37 C for 40 hours. The luminescence intensity were measured at 0h, 8h, 16h, 24h, 32h and 40h time points using ViewLux plate reader during compound treatment.
% is scaled to controls: 0 for no effect and ±100 for the full control effect.

Compared with `CC(=O)SC[C@@H](C)C(=O)N1CCC[C@H]1C(=O)N[C@@H](Cc1ccccc1)C(=O)O`, `CCN1CCN(C(=O)N[C@@H](C(=O)N[C@@H]2C(=O)N3[C@@H]2SC(C)(C)[C@H]3C(=O)O)c2ccccc2)C(=O)C1=O` is higher in “activity change, negative = cytotoxicity” value: 1.12% [at 35.3 µM] for the first, 7.45% [at 35.3 µM] for the second.

First: CC(C)(C)C(=O)NCCCC(=O)O
Second: O=C(O)/C=C(\CC(=O)O)C(=O)O
The “activity change, negative = cytotoxicity” value of the first is lower: 3.8% [at 35.3 µM] for the first, 5.82% [at 35.3 µM] for the second.

Compared with `O=C(O)CCC(=O)Nc1ccc(S(=O)(=O)Nc2nccs2)cc1`, `CC(=O)Nc1ccc(S(=O)(=O)Nc2cc(C)on2)cc1` is lower in “activity change, negative = cytotoxicity” value: -0.907% [at 35.3 µM] for the first, -1.27% [at 35.3 µM] for the second.

Going from `COc1ccccc1N1CCN(CC(O)COc2cc(OC)c(OC)c(OC)c2)CC1` (stereo not given) to `COc1cc2nc(N3CCN(C(=O)C4CCCO4)CC3)nc(N)c2cc1OC` (stereo not given), the “activity change, negative = cytotoxicity” value falls from 3.87% [at 35.3 µM] to -17% [at 35.3 µM].

First: CCOC(=O)COc1ccc2c(C)c(CCN(CC)CC)c(=O)oc2c1Cl
Second: Cc1cc2c(cc1CC(=O)c1sccc1S(=O)(=O)Nc1onc(C)c1Cl)OCO2
The “activity change, negative = cytotoxicity” value of the first is lower: -2.17% [at 35.3 µM] for the first, 3.11% [at 35.3 µM] for the second.

Compared with `C[C@@H]1CCC[C@H](C)N1CCCC(O)(c1ccccc1)c1ccccn1` (stereo not given in full), `CCN1CCN(C(=O)N[C@@H](C(=O)N[C@@H]2C(=O)N3C(C(=O)O)=C(CSc4nnnn4C)CS[C@H]23)c2ccc(O)cc2)C(=O)C1=O` is higher in “activity change, negative = cytotoxicity” value: -0.866% [at 35.3 µM] for the first, 12.1% [at 35.3 µM] for the second.

Compared with `CN(C)CCc1c[nH]c2ccc(CS(=O)(=O)N3CCCC3)cc12`, `O=P(O)(O)C(O)(Cc1cccnc1)P(=O)(O)O` is lower in “activity change, negative = cytotoxicity” value: 1.6% [at 35.3 µM] for the first, -1.39% [at 35.3 µM] for the second.

With `O=C(O)P(=O)(O)O` the “activity change, negative = cytotoxicity” value was 9.81% [at 35.3 µM].

Going from `CC/C=C\CCOC(=O)c1ccccc1` to `CCC(=O)OCCOc1ccccc1`, the “activity change, negative = cytotoxicity” value rises from -25% to 3.02%.

Going from `CCN(CC)CC` to `CCCCCC(=O)CC`, the “activity change, negative = cytotoxicity” value rises from -12.7% to 14.7%.

First: CCCCCC(CC)OC(=O)CCCOc1ccc(Cl)cc1Cl (stereo not given)
Second: CCCCc1ccc(Cl)cc1
The “activity change, negative = cytotoxicity” value of the first is lower: -1.32% for the first, 0.0968% for the second.

First: Cc1cccc(N)n1
Second: Cc1ccc(Br)cc1
The “activity change, negative = cytotoxicity” value of the first is lower: -1.63% for the first, 0.136% for the second.

Going from `CC(C)(O)c1ccc(C(C)(C)O)cc1` to `CC(=O)Oc1ccc(C(C)=O)cc1`, the “activity change, negative = cytotoxicity” value falls from -0.635% to -5.86%.

First: OCCC(F)(F)C(F)(F)C(F)(F)C(F)(F)C(F)(F)C(F)(F)F
Second: O=C[C@@H](O)[C@H](O)[C@H](O)CO
The “activity change, negative = cytotoxicity” value of the first is higher: 0.41% for the first, -3.15% for the second.

Going from `CCCCCCCCCCCC(C)=O` to `CCCCCCCCC1CO1` (stereo not given), the “activity change, negative = cytotoxicity” value falls from 8.54% to -7.27%.

First: CSC(=O)c1cccc2nnsc12
Second: Cc1ccc(O)c([N+](=O)[O-])c1
The “activity change, negative = cytotoxicity” value of the first is higher: 0.0804% for the first, -12.1% for the second.

Compared with `Cc1cc(O)c(Cl)cc1C`, `O=S(=O)(O)c1ccc(Cl)cc1` is higher in “activity change, negative = cytotoxicity” value: 1.59% for the first, 7.69% for the second.

First: COCc1nnc(-c2ccc[n+]([O-])c2)n1-c1c(Cl)c(Cl)cc2[nH]c(=O)c(=O)[nH]c12
Second: O=Cc1ccc(C(=O)O)cc1
The “activity change, negative = cytotoxicity” value of the first is lower: -3.99% for the first, -0.0401% for the second.

Compared with `CCC(C)SSC(C)CC` (stereo not given), `C=CC(=O)OCC[N+](C)(C)C` is lower in “activity change, negative = cytotoxicity” value: 11.8% for the first, 11.2% for the second.

Compared with `CC(C)(C)OC=O`, `C=CCN(CC=C)CC=C` is higher in “activity change, negative = cytotoxicity” value: 9.16% for the first, 10.6% for the second.

Work on `CCCCCCCCCCCCCCCCN(C)C` yielded an activity change, negative = cytotoxicity of 5.99% [at 6.97 µM].
